We go through 55 compounds from PubChem BioAssay.

A number with no mark means an inactive call. No rule for the calls is given here.

This assay addresses Pantothenate synthetase (Mycobacterium tuberculosis (strain ATCC 25618 / H37Rv)) (UniProt P9WIL5). The experiment in a line: Coupled enzyme confirmation of inhibitors against recombinant Mtb PanC (AID 375).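 Also: 0% = full reaction with vehicle and 100% = no enzyme background.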 To be noted: coupled enzyme assay; at 10 µM, hits give high values.

Chain of Pantothenate synthetase (Mycobacterium tuberculosis (strain ATCC 25618 / H37Rv)) (P9WIL5 whole entry, looked up): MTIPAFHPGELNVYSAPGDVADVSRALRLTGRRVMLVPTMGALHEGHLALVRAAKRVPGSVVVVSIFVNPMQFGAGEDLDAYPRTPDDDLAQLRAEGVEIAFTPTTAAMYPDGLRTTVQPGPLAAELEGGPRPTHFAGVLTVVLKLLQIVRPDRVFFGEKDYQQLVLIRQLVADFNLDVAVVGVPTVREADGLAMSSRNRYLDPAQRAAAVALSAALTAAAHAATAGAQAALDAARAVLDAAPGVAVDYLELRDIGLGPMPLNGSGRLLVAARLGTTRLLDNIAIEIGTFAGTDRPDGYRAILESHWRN

As usually defined, the inhibition is the percentage by which the read-out fell short of the control. Regarding `CC(C)(C)n1ncc2c(=O)n(CC(=O)NCc3ccc(F)cc3)cnc21`, the inhibition was 4%. For the compound `CCC(=O)Oc1ccc(/C(CC)=C(\CC)c2ccc(OC(=O)CC)cc2)cc1`, the inhibition was 0%.

On to `CCn1c(Cc2ccccc2)nnc1SCC(=O)Nc1nc2ccccc2s1`, for which the inhibition was 2%. On to `CCC(C)C(NC(=O)C1CCC(C)CC1)C(=O)NCc1cccnc1` (stereo not given), for which the inhibition was 6%.

For the compound `CN1CCN(c2oc(COc3ccc(-c4ccccc4)cc3)nc2C#N)CC1`, the inhibition was 0%. In the case of `Cc1ccc(N(C)C(=O)N2CCN(c3ccccn3)CC2)cc1` it was 0%; in that of `CCn1cc(C(=O)N2CCCC2)c(=O)c2cc(S(=O)(=O)N3CCOCC3)ccc21`, 0%. In the case of `CCOc1ccc2[nH]c(=O)c(CN(Cc3nnnn3CCc3ccccc3)CC3CCCO3)cc2c1` (stereo not given) it was 0%; in that of `Cc1ccc(CS(=O)(=O)CCC(=O)NCC2CCCO2)cc1` (stereo not given), 0%. To `CCCCCC1NC(=O)NC1CCCCCC(=O)O` (stereo not given) belongs 0%.

On to `CCOc1ccc(C2C=C(c3ccc(F)cc3)Nc3ncnn32)cc1` (stereo not given), for which the inhibition is 9%. To `COc1cccc(N(C(C)=O)c2nc(C)cc(C)c2C#N)c1` belongs 0%. To `COc1ccc(CCN2CCC(Nc3nc4ccccc4n3Cc3ccc(F)cc3)CC2)cc1` belongs 2%. In the case of `CCN(CC)CCCN1C(=O)C(O)=C(C(C)=O)C1c1cccc(OC)c1` (stereo not given), the inhibition is 0%. In the case of `COCCNC(=O)C(C)N(c1ccc(Oc2ccccc2)cc1)S(C)(=O)=O` (stereo not given) it was 0%; in that of `CCc1nnc(SCC(=O)NC2CCCCC2)nc1CC`, 1%.

On to `NS(=O)(=O)c1ccc(NC(=O)CSc2nnc(Cc3cccs3)n2-c2ccccc2)cc1`, for which the inhibition is 1%. Turning to `COc1cc(CN2CCC(C(=O)NC3CCCC3)CC2)ccc1O`, the inhibition was 0%. To `Cc1nc2sc(C#N)c(N)c2c2c1CCCC2` belongs 2%. In the case of `CCN(C#N)c1nc(NC(C)C)nc(NC(C)C)n1` it was 5%; in that of `CCN1CCN(c2nc(-c3cccnc3)nc3ccccc23)CC1`, 0%; in that of `Cn1c(SCC(=O)O)nnc1C1CCCCC1`, 1%. As for `COc1ccc(CCNC(=O)c2cnn3ccccc23)c(OC)c1OC`, the inhibition is 4%. In the case of `CCCCOn1c(C)c(C(=O)OCC)c2c3nonc3ccc21` it was 0%; in that of `CCOC(=O)c1sc2nc(SCC(=O)NCc3ccco3)n(Cc3ccccc3)c(=O)c2c1C`, 0%. To `c1cn(CC2(Cn3ccnc3)COC2)cn1` belongs 1%. Regarding `O=C(Nc1ccc(F)cc1)c1cccc2c1C(=O)N(Cc1ccccn1)C2`, the inhibition was 0%. In the case of `C=CCSC1=C(C#N)C(c2ccccc2OCC)CC(=O)N1` (stereo not given) it was 0%; in that of `Cc1nc2sc(C(c3ccc(Br)cc3)N3CC(C)OC(C)C3)c(O)n2n1` (stereo not given), 0%. For `CSc1nc2c(c(=O)n1C)SC(C)C2` (stereo not given), the inhibition was 0%.

In the case of `CC1(C)NC(=O)N(CNc2cc(Cl)ccc2Cl)C1=O`, the inhibition was 0%. In the case of `Nc1ccc(S(=O)(=O)Nc2ncccn2)cc1` it was 6%. To `CS(=O)(=O)NCC(c1cccnc1)N1CCN(c2ccc(F)cc2)CC1` (stereo not given) belongs 1%; to `Cc1ccc(S(=O)(=O)C2(C(=O)NC3CCCC3)CC2)cc1`, 9%; to `N#Cc1nc(-c2cccs2)oc1NCc1ccc(Cl)cc1`, 0%. In the case of `O=P(CCNCc1ccco1)(c1ccccc1)c1ccccc1` it was 0%; in that of `Cc1ccc(C)c(CSc2nnc(CCN)o2)c1`, 0%; in that of `CCC1CCCCN1S(=O)(=O)c1ccc(C(=O)Nc2nnc(-c3cccs3)o2)cc1` (stereo not given), 2%.

As to `COc1cc(-c2nnc(SCc3c(F)cccc3Cl)o2)cc(OC)c1OC`, the inhibition is 0%. As for `COc1ccc(C(=O)CSc2nnc(CNc3ccc(C)cc3C)o2)cc1`, the inhibition is 2%.

For `CCOC(OCC)P(=O)(C(C)C)C(C)C`, the inhibition is 0%.

For the compound `COc1ccc(S(=O)(=O)NC(CC(=O)NCc2ccco2)c2ccco2)cc1` (stereo not given), the inhibition is 3%. With `COc1ccccc1C1C(C#N)=C(N)Oc2cc(C)n(Cc3ccccn3)c(=O)c21` (stereo not given), the inhibition is 1%.

For the compound `CCOc1ccc2ccccc2c1/C=N/n1cncn1`, the inhibition is 0%.

For `O=C(c1csc2ccccc12)N1CCCCCC1`, the inhibition was 2%. With `CCCn1c(SCC(=O)N2CCc3ccccc3C2)nc2c1c(=O)n(C)c(=O)n2C`, the inhibition is 1%.

For the compound `COc1ccc(OC)c(C(=O)CSc2nc3ncccc3[nH]2)c1`, the inhibition is 0%.

With `C=CCN1C(=O)C2(c3ccccc31)C1CCCC=C1C(C#N)=C(N)C2(C#N)C#N` (stereo not given), the inhibition is 0%.

Consider `CN1CCN(CC(=O)N2c3ccccc3C(C)(c3ccccc3)CC2(C)C)CC1` (stereo not given), for which the inhibition was 0%. As to `CC(=O)Oc1ccc(C(c2ccc(OC(C)=O)cc2)c2ccccn2)cc1`, the inhibition is 0%. To `Cc1nn(-c2ccccc2)c2c1C(O)n1c(nc3ccccc31)S2` (stereo not given) belongs 2%; to `O=C(CS(=O)(=O)Cc1ccccc1)Nc1nc2ccccc2s1`, 0%; to `O=C(Cc1ccccc1)Nc1ccc(CN2CCOCC2)cc1`, 0%.

On to `NS(=O)(=O)c1cc2c(cc1Cl)NC(CSCc1ccccc1)=NS2(=O)=O`, for which the inhibition was 0%. To `CCn1nnnc1SCC(=O)N1c2ccccc2CCc2ccccc21` belongs 1%.
